The results in this text go back to PubChem BioAssay AID1851 (National Center for Advancing Translational Sciences (NCATS), 2009).

By AC50 is commonly meant the concentration at which the activity in the assay is half-maximal.

About 5,700 (36%) of roughly 16,000 compounds were called active. Another 24% or so got no clear call; they are omitted. The list shows a part of the results. Values without a mark were called inactive. The call rests on the fitted dose curve; in most records, active means well fitted curve in the direction sought with a large enough effect; inconclusive means small, poorly fitted or top-dose-only effect, or effect the other way; inactive means no such curve, though single readings can be large or run the other way.
On the % scale 0 is the no-effect control and ±100 the full control effect.

For the experiment, the target named is Cytochrome P450 1A2 (Homo sapiens) (UniProt P05177). Put plainly: Cytochrome panel assay with activity outcomes. Particulars: recombinant CYP, pro-luciferin dealkylation, luminescence, p450-cyp1a2; series mostly up to 57.1 µM; activity, negative = inhibition: at the top concentration.
Sequence of Cytochrome P450 1A2 (Homo sapiens) (P05177 whole entry, looked up): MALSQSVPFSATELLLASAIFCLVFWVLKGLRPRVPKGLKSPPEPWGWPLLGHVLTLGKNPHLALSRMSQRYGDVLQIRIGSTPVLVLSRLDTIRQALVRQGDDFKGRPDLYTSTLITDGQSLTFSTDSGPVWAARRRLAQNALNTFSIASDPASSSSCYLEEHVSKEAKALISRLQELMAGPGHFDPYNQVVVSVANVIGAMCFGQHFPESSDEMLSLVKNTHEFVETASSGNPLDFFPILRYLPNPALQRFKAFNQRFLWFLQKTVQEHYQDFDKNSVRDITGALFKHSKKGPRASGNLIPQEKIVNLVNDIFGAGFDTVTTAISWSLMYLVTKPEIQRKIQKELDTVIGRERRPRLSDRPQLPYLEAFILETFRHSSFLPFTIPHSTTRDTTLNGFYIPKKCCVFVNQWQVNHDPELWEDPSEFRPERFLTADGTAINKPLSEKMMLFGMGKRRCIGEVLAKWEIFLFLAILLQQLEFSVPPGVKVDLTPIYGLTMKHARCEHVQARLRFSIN
With `O=C(O)c1cccc2cccc(-c3cccc4cccc(C(=O)O)c34)c12`, the activity, negative = inhibition is -12.3% [at 2.29 µM].

`Cc1noc(C)c1C(=O)N1CCC2(CCCN(C(=O)Nc3ccccc3)C2)CC1`: the AC50 was 12.6 µM (active).

For `CCOC(=O)N1CCC(NC(=O)CCC(=O)N2CC(C)Oc3ccc(C)cc32)CC1` (configuration not stated), the “activity, negative = inhibition” value was -20.3%.

For `COC(=O)c1cnn(C(=O)c2ccccc2Br)c1N`, the half-maximal activity concentration (AC50) was 8.91 µM (active).

Consider `Cc1cc2c(nc1C)CCCCN2C[C@H](O)CN1CCCc2nc(-c3ccc(Br)cc3)ccc21`, for which the “activity, negative = inhibition” value is -8.63% [at 11.4 µM].

Consider `O=C(O)C[C@H](NC(=O)CP(=O)(O)O)C(=O)O.[NH-][C@@H]1CCCC[C@@H]1[NH-].[Pt]`, for which the activity, negative = inhibition is -15.5% [at 11.4 µM].

For the molecule `Cc1ccc(C(=O)NNC(=O)CSc2nnc(-c3ccncc3)n2-c2ccc(C)cc2)cc1`, the “activity, negative = inhibition” value is -28.8%.

Take `COc1ccc(NC(=O)N2CCCC3(CCN(C(=O)c4cccc(F)c4)CC3)C2)cc1`: the “activity, negative = inhibition” value is -13.1%.

Turning to `CCOc1ccccc1CNCCN1CCOCC1`, the “activity, negative = inhibition” value is 2.73%.

Consider `Nc1[nH]n2c(=O)c3c(nc2c1N=Nc1ccccc1)CCCC3`, for which the AC50 was 5.62 µM (active).

Consider `CN1CCN(NC(=O)CN2C(=O)/C(=C/c3c(Cl)cccc3Cl)SC2=S)CC1`, for which the “activity, negative = inhibition” value is -7.84%.

For `O=C(C/C=N/OCc1ccc(Cl)cc1Cl)c1ccc(Cl)cc1`, the AC50 was 2.82 µM (active).

For the molecule `COc1ccc(CN2C(=O)c3ccccc3C(/C=N\OCc3ccc(F)cc3)C2=O)cc1` (configuration not stated), the AC50 is 12.6 µM (active).

For the molecule `CCCCOC(=O)NS(=O)(=O)c1sc(CC(C)C)cc1-c1ccc(Cn2c(CC)nc3c(C)cc(C)nc32)cc1`, the AC50 is 31.6 µM (active).

`COc1ccc(C(=O)NN)cc1COc1ccc(Br)cc1`: the AC50 was 0.2 µM (active).

Turning to `CCn1c2ccccc2c2cc(/C=N/n3cn[nH]c3=S)ccc21`, the AC50 was 2.82 µM (active).

As to `CN(C)c1ccc(-c2cc(Nc3ccc(F)cc3)ncn2)cc1`, the AC50 is 0.398 µM (active).

As to `c1ccc2c(c1)ncn2-c1ncnc2sc3c(c12)CCCC3`, the AC50 is 5.62 µM (active).

In the case of `CC(C)CNC(=O)CCCc1c[nH]c2ccccc12`, the AC50 was 14.1 µM (active).

Consider `CC(C)OC(=O)c1cccc(C(=O)Oc2ccc(Br)cc2)n1`, for which the “activity, negative = inhibition” value is -28.5%.

In the case of `CSc1nc(Cl)cc(N(CCO)CCO)n1`, the “activity, negative = inhibition” value was 0.0544%.

As for `Nc1ncnc2c1nc(-c1ccccc1)n2[C@H]1O[C@@H](CO)[C@@H](O)[C@H]1O`, the activity, negative = inhibition is -16.8% [at 2.29 µM].

Regarding `O=C(c1ccccc1)N(Cc1ccco1)C1CCS(=O)(=O)C1` (configuration not stated), the “activity, negative = inhibition” value was -7.86%.

Regarding `COc1ccc2c(C=Nc3c(C)n(C)n(-c4ccccc4)c3=O)c(O)n(Cc3ccco3)c(=O)c2c1`, the “activity, negative = inhibition” value was -11.1%.

For `C[N+]1(CCC(=O)c2ccco2)CC2CCC(CC2)C1` (configuration not stated), the activity, negative = inhibition was -10.2% [at 11.4 µM].

`C[C@H](N)C(=O)OC(C)(C)Cc1ccc(Cl)cc1`: the AC50 is 0.631 µM (active).

Consider `O=C(c1cc(C(F)(F)F)cc(C(F)(F)F)c1)N1CCC[C@@]2(CCN(Cc3ccncc3)C2)C1`, for which the half-maximal activity concentration (AC50) was 12.6 µM (active).

For the molecule `CCOc1ccc2nc(N3CCCCCC3)sc2c1`, the AC50 was 2.82 µM (active).

In the case of `O=C(CCN1CCN(c2ccccc2F)CC1)Nc1ccccc1F`, the “activity, negative = inhibition” value is -19.2%.

For the molecule `O=C(NCCN1CCCC1)C1(S(=O)(=O)c2ccc(Cl)cc2)CC1`, the “activity, negative = inhibition” value is -19.8%.

Turning to `Clc1ccc2oc(-c3cccnc3)nc2c1`, the AC50 was 1.41 µM (active).

Regarding `Cc1nn(-c2ccccc2)c(N2CCCCC2)c1/C=N/O`, the AC50 was 1.58 µM (active).

`O=S(=O)(c1cccc(-c2nnc(-c3ccc(Br)cc3)o2)c1)N1CCCCCC1`: the AC50 was 14.1 µM (active).

With `NC(=O)C[C@H](N)C(N)=O`, the activity, negative = inhibition was -6.74% [at 11.4 µM].

On to `COc1ccc(CNc2ncnc3ccc(-c4cccnc4)cc23)c(OC)c1`, for which the AC50 was 0.398 µM (active).

With `CN1CCN(c2nc3c(c(=O)n(C)c(=O)n3C)n2C)CC1`, the “activity, negative = inhibition” value was -16.8% [at 2.29 µM].

On to `COc1cc(Cl)c(C)cc1NC(=O)CNC(=O)Cn1cnc2ccccc2c1=O`, for which the “activity, negative = inhibition” value was -7.13%.

Take `Nc1ccc(N2C(=O)c3ccccc3C2=O)c(Cl)c1`: the “activity, negative = inhibition” value is -17.8%.

Regarding `CC(C)(Oc1ccc(Cl)cc1)C(=O)Nc1cccnc1`, the AC50 is 2 µM (active).

As to `Cn1c(SC2CCCCC2=O)nnc1-c1ccncc1` (configuration not stated), the “activity, negative = inhibition” value was -1.42%.

For `Cc1onc(-c2c(Cl)cccc2Cl)c1C(=O)N1CCc2ccccc2C1`, the “activity, negative = inhibition” value was -17.5%.

In the case of `CCn1c(=O)c2c(O)cc(=O)oc2c2ccccc21`, the AC50 is 11.2 µM (active).

Consider `O=C(CSCc1cccc(Br)c1)N/N=C/c1ccc2c(c1)OCO2`, for which the AC50 is 2.51 µM (active).

Turning to `O=C(O)CONC(=O)c1cc(OCC(F)(F)F)ccc1OCC(F)(F)F`, the “activity, negative = inhibition” value is -17.8%.

On to `Cn1c(=O)c(-c2ccccc2)nc2cnc(OCc3ccccc3)nc21`, for which the AC50 is 1.58 µM (active).

Regarding `CC(C)OC(=O)c1nnn(-c2nonc2N)c1CSc1ccccn1`, the concentration at half-maximal activity (AC50) was 1.78 µM (active).

On to `Cc1cccc(C(=O)NC(=S)N2CCN(C)CC2)c1`, for which the “activity, negative = inhibition” value is -21.4%.
